# VP16 counter: Gal4-VP16 reporter inhibition counter-screen; Drosophila S2 Gal4-VP16 UAS-luciferase, luminescence, 20 h; Potency, µM (highest dose often 53.6 µM), for the others: at the highest dose activity, negative = inhibition, hits mostly inhibitors; 3.5% of 310,000 active;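 also: Gal4-VP16 expression switched on by copper sulfate through the metallothionein promoter; nearly all actives have a fitted effect of over 50% in size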
# TDP1 inh: TDP1 (human) enzyme inhibition; Q9NUW8; recombinant TDP1, AlphaScreen DNA substrate cleavage; Potency, µM (series often up to 130 µM), for inactives: top-dose activity change, negative = inhibition, hits mostly inhibitors; 0.28% of 350,000 active; AID 485290; also: nearly all actives have a fitted effect of over 40% in size
#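 AlphaScreen read-out: signal falls as enzyme removes the 3' tyrosine-FITC from a 5'-biotinylated DNA oligo (15 nM, 5 min, RT). Enzyme was E. coli-made recombinant Tdp1 at 1 nM, exposed to compound for 15 min beforehand; beads 10 ug/ml, 10 min.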
# RORgamma inh: blocks mouse ROR gamma transcriptional activity. P51450. 5.4% of 310,000 active. Potency, µM (doses to about 53.6 µM), for inactives: top-dose activity change, negative = inhibition, actives largely listed as inhibitors. Drosophila S2 Gal4-RORgamma UAS-luciferase reporter, 20 h; also: nearly all actives have a fitted effect of over 60% in size
# Target sequence (P51450 whole entry, looked up, the tested form may be a part): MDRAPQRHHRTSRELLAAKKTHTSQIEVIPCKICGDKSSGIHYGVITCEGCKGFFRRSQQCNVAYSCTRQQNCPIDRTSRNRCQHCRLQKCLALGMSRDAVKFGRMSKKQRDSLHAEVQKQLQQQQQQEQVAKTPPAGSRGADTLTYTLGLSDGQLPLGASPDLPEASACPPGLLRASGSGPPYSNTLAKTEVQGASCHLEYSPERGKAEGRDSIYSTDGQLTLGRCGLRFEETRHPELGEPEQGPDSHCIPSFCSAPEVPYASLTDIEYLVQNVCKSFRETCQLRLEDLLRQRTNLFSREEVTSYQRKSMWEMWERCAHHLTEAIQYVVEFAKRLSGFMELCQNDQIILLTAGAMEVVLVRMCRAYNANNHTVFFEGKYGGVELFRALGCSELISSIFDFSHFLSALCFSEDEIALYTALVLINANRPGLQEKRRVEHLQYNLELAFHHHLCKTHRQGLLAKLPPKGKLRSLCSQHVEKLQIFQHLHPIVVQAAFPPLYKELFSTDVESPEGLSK
#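 Stably transfected Drosophila Schneider cells are the test system, with ROR gamma fused to Gal4 and luciferase under UAS control; luminescence is read after 20 hr of 700 uM copper sulfate induction at ambient temperature.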
# TDP1 cell noCPT: qHTS for Inhibitors of human tyrosyl-DNA phosphodiesterase 1 (TDP1): qHTS in cells in absence of CPT | DT40 Tdp1-/- hTDP1 cells, no CPT, ATP luminescence, 48 h | Potency, µM (titrated, usually from 46.2 µM), for the others: top-dose activity change, negative = growth inhibition, actives largely listed as inhibitors | 15% of 420,000 active | AID 686978, 2013; also: nearly all actives have a fitted effect of over 55% in size
#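 No-CPT arm: Tdp1-/-;hTDP1 DT40 cells (400/well) plus compounds, incubated ≥48 hr at 37 °C. Readout CellTiter-Glo luminescence.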
# TDP1 cell CPT: growth inhibition of DT40 Tdp1-/-;hTDP1 cells with camptothecin (screen for TDP1 inhibitors). Potency, µM (top dose mostly 46.2 µM), for inactives: top-dose activity change, negative = growth inhibition, hits mostly inhibitors. 12% of 420,000 active. chicken DT40 Tdp1-/-;hTDP1 cells + 20 nM CPT, ATP luminescence, 48 h; also: nearly all actives have a fitted effect of over 55% in size
#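 Chicken DT40 Tdp1-/- cells stably complemented with human TDP1 were seeded at 400 cells/well in medium containing 20 nM camptothecin, exposed to pin-transferred compounds, and grown at 37 °C for at least 48 hr. Viability was read as ATP luminescence.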
# * = called active by the depositor; ? = inconclusive; . = no result shown; [ ] = dose if it differs, or a comment. A selection: hits, their analogues and other compounds. The true share with any hit is near 19%. Calls follow the shape of the dose curve; as a rule, active = well fitted curve in the direction sought with a large enough effect; inconclusive = small, poorly fitted or top-dose-only effect, or another doubt; inactive = no such curve, though single readings can be large; an effect the other way counts as inactive or inconclusive. % is scaled to controls: 0 for no effect and ±100 for the full control effect; potency is read from the fitted curve at half-maximal effect.
SMILES,VP16 counter,TDP1 inh,RORgamma inh,TDP1 cell noCPT,TDP1 cell CPT
CNc1oc(Cc2ccccc2)nc1S(=O)(=O)c1ccccc1,5%,9%,-19%,6.5µM*,15µM*
CCCCCC(O)(c1ccc(OCC)cc1)C(CN1CCOCC1)c1ccccc1 (stereo not given),-20%,.,36%,16µM*,?
COc1ccc(CNC(=O)c2cc3c(=O)n4cccc(C)c4nc3n(CC3CCCO3)c2=N)cc1 (stereo not given),-5%,4%,-23%,?,?
CC1CCC(C(C)C)C(OC(=O)COC(=O)c2cccn2C)C1 (stereo not given),2%,4%,13%[10 µM],-7%,1%
Cc1cc(=O)[nH]c(N/N=C/c2c[nH]c3ccccc23)n1,-5%,?,39%,?,?
Cc1ccc(-c2nc(Nc3cccc(C)c3)sc2CC(=O)O)cc1,-8%,.,11µM*,-6%,-18%
CCC(=O)N1CCc2cc(S(=O)(=O)NCCC(=O)N3CCN(c4ccccn4)CC3)ccc21,-3%,5%,3%,?,-1%
COc1ccc(/C=C2\SC(N3CCc4ccccc4C3)=NC2=O)cc1,-11%,0%,2%,?,?
Cc1cc(C)c(S(=O)(=O)c2ccccc2C)c(SCC(C)C)n1,?,-3%,?,23µM*,?
c1nnc(NC2=NCCCCC2)s1,9%[0.365 µM],0%,32%,2%,-2%
O=C(COC(=O)c1cnc(Cl)c(Cl)c1)Nc1cccc(S(=O)(=O)N2CCOCC2)c1,.,-2%,.,-17%,-14%
COc1ccccc1NC(=O)COc1cccc2c1CCNC2=O,.,1%,.,6.5µM*,10µM*
O=C1CCCC2=C1C(c1ccncc1)Nc1ccccc1N2 (stereo not given),-8%,4%,11%,-19%,-5%
COC(=O)[C@]12CCCCC=C1N(Cc1ccccc1)C(=O)[C@H](CC(=O)NCCCN1CCCC1=O)C2,.,.,.,-17%,-1%
Cc1ccc(Cl)cc1NC(=S)NCCCSC1CCCCC1,?,8%,2µM*,18µM*,?
CCC1NC(=O)c2cc3ccccc3cc2-n2c1nc1cc(C)cc(C)c1c2=O (stereo not given),.,.,.,4.1µM*,18µM*
NNc1ccc(Cl)nn1,?,0%,10µM*,4%,7%
Cc1c(Cl)cccc1NC(=O)CNC(=O)c1ccc(F)cc1,-3%,-3%,12%,15%,-21%
COCCNC(=O)C1CCN(Cc2cccc(OCc3ccccc3)c2)CC1,-1%,.,-8%,-9%,-47%
CC(=O)Nc1cccc(NC(=O)c2cc(Cl)ccc2Cl)c1,6%,-4%,?,-1%,6%
Cc1ccn2cc(CSc3ccccc3N)nc2c1,-7%,1%,13µM*,?,-12%
CC(C)(C)Sc1ccc2nc3c(n2c1)CCCC3,11µM*,-8%,4µM*,5.8µM*,21µM*
CC1CCN(c2cc3c(cc2F)c(=O)c(S(=O)(=O)c2ccc(Cl)cc2)cn3C)CC1,.,1%,.,?,?
CCc1nn2c(N3CCOCC3)cc(C)nc2c1-c1ccc(F)cc1,-12%,-7%,-41%,?,?
CCN1CCN(c2oc(/C=C/c3ccccc3OC)nc2C#N)CC1,.,0%,.,?,?
SMILES,VP16 counter,TDP1 inh,RORgamma inh,TDP1 cell noCPT,TDP1 cell CPT
CCOc1cccc(/C=N/NC(=O)c2cccnc2)c1O,0.32µM*,4%,0.2µM*,?,?
NS(=O)(=O)c1cccc(NC(=O)COc2ncnc3c2cnn3-c2ccccc2)c1,-22%,0%,7%,6%,0%
CCCn1cc(S(=O)(=O)c2ccc(OCC)cc2)c(=O)c2cc(C)ccc21,.,6%,.,?,?
S=C(NCCCc1ccccc1)Nc1ccccc1,4µM*,3%,16µM*,?,23µM*
CCc1cccc(NC(=O)C2CCCN(S(=O)(=O)c3cccnc3)C2)c1 (stereo not given),-2%,4%,3%,15µM*,?
COc1ccc(CCNC(=O)c2ccc(Cn3c(SCC(=O)NCCC(C)C)nc4cc5c(cc4c3=O)OCO5)cc2)cc1OC,.,-6%,.,-17%,0%
Cc1ccc2c(c1)C1(C)C(C(C)(C)N2C=O)C1(Cl)Cl (stereo not given),-13%,.,-5%,10µM*,-23%
CCCOc1ccc(/C(O)=C2/C(=O)C(=O)N(CCN3CCOCC3)C2c2ccccc2)cc1 (stereo not given),.,.,.,7%,-6%
Oc1ccc(Cl)cc1CNCC1CCCCC1,.,1%,.,?,15µM*
CCCn1c(/N=C/c2cc(OC)ccc2O)nc2ccccc21,?,6%,?,?,-11%
Cc1c(C(Nc2ccccn2)c2ccc(Cl)cc2)c(=O)n(-c2ccccc2)n1C (stereo not given),-7%,3%,36%,-12%,-18%

# Compound activity as filed in PubChem BioAssay.
